Experimental data reported in the supplement of paper PMC6763611.

test system: Plasmodium falciparum NF54; test: growth inhibition relative to untreated control; higher = more inhibition; conditions: 5 µM; MM + chorismate end-products (CM screening medium); 72 h
Procedure, shortened: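 P. falciparum NF54 ring stages (1% hematocrit, 1% parasitemia, 100 μL/well in 96-well half-area dark plates) were exposed for 72 h at 37 °C to single 5 μM or 1 μM doses of Pathogen Box compounds. The medium was minimal RPMI or minimal RPMI plus chorismate end-products (2.2 μM folate, 7.3 μM pABA, 7.3 μM pHBA, 111 μM tyrosine, 90 μM phenylalanine, tryptophan). Growth inhibition was read by SYBR Green, normalised to untreated controls, with uninfected erythrocytes as background.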

Structure (SMILES) | growth inhibition
Cc1ccc(NC(=O)c2nc[nH]c2C(=O)Nc2nc3ccccc3[nH]2)c(C)c1 | 26.8%
CC(=O)Nc1ccc(NC(=O)c2cc(-c3cc(Cl)ccc3O)n[nH]2)cc1 | 96.3%
Cn1ncc2c(N3CCOCC3)nc(NCCc3c[nH]c4ccccc34)nc21 | 10.8%
CC(=O)Nc1ccc(-c2noc(CC3CCCN(Cc4cccc(F)c4C)C3)n2)cc1 (stereo not given) | 93.6%
CN1CCCN(C(c2ccccc2)c2ccc(Cl)cc2)CC1 (stereo not given) | 33.8%
CN1CCN(c2nccc3nc(-c4ccc(F)c(F)c4)[nH]c23)CC1 | > 100%
O=S(=O)(c1ccc(Cl)cc1)N1CCN(C(=S)NCc2ccco2)CC1 | 94.3%
CNCCC(Oc1ccc(C(F)(F)F)cc1)c1ccccc1 (stereo not given) | < 0%
CC(C)(C)c1ccc(N[C@@H]2CCCC[C@H]2NC(=O)c2ccco2)cc1 | < 0%
Cc1cc(O)nc(-n2nc(C)cc2C)n1 | < 0%
CC1=Nc2ccc(Cl)cc2C(O)(c2ccc(C)cc2)N1CCN1CCCCC1 (stereo not given) | > 100%
CCn1ncc2c(NC3CCOCC3)c(CNC(=O)c3ccnn3C)c(C)nc21 | 92.6%
Brc1cncc(-c2cc(NCCCn3ccnc3)nc(-c3ccccc3)n2)c1 | 91.2%
NCCC(O)C(=O)N[C@@H]1C[C@H](N)[C@@H](OC2O[C@H](CN)[C@@H](O)[C@H](O)[C@H]2O)[C@H](O)C1OC1O[C@H](CO)[C@@H](O)[C@H](N)[C@H]1O (stereo not given in full) | < 0%
COc1ccc(N(CCc2cccc(C)n2)C(C)=O)cc1 | < 0%
CN(C)c1cc(NC(=O)Nc2ccccc2)c2ccccc2n1 | 88.6%
COc1cc(Br)cc2cc(C(=O)Nc3cccc(C(F)(F)F)c3)c(=O)oc12 | 21.7%
COc1ccc(S(=O)(=O)Nc2ccc(CN3CCN(C(=O)c4cccc(C#N)c4)CC3)cc2)cc1 | 41.6%
O=C(c1ccc(F)cc1)N(CCNc1ccccc1)c1ccccc1 | 58.9%
CC[C@@H]([C@H](C)O)n1ncn(-c2ccc(N3CCN(c4ccc(OC[C@@H]5CO[C@@](Cn6cncn6)(c6ccc(F)cc6F)C5)cc4)CC3)cc2)c1=O | 88.9%
CN1CCN(CCCOc2ncc(Nc3ncc(-c4ccc(C(F)(F)F)c(F)c4)nc3C(N)=O)cn2)CC1 | > 100%

same assay, conditions: 5 µM; minimal medium (MM); 72 h

Structure (SMILES) | growth inhibition
COc1cc(C(F)(F)F)nc2ccc(C)c(N)c12 | < 0%
CCOc1ccccc1NC(C)C(=O)Nc1cc(C(F)(F)F)ccc1N1CCOCC1 (stereo not given) | 96.1%
CCc1ccc([C@@H]2C[C@H](C(F)(F)F)n3ncc(C(=O)NCc4ccc(OC)cc4)c3N2)cc1 | 3.56%
O=C(Nc1cnc2ccccc2c1)c1cccc(-n2cnnn2)c1 | 87.1%
COc1ccc(-c2cnc3ccc(NCc4ccc(S(N)(=O)=O)cc4)nn23)cn1 | 92.1%
CCc1ccc(S(=O)(=O)Nc2cc(CN3CCN(CCC(C)C)CC3)ccc2C)cc1 | 13.6%
Cc1nc(-c2cccc(NCc3ccccc3)c2)[nH]c1C | 94.7%
O=C(C1CCN(c2cc(-n3cccc3)ncn2)CC1)N1CCc2ccccc2C1 | 3.34%
COc1ccc(Cn2cnc3c(-c4ccco4)nc(Cl)nc32)cc1 | 23.6%
O=C(CN1CCOCC1)Nc1ccc2ncnc(Nc3ccc(OCc4cccc(F)c4)c(Cl)c3)c2c1 | 91.9%
CC(C)/N=c1\cc2n(-c3ccc(Cl)cc3)c3ccccc3nc-2cc1Nc1ccc(Cl)cc1 | 94.1%
NC(=O)c1cc(-c2ccsc2)ccc1OCCOc1ccccc1 | < 0%
Cc1nnc(NCc2cccc(Cl)c2)c2ccccc12 | < 0%
CCc1nc2ccccc2n1CC(O)COc1cc(C)ccc1Cl (stereo not given) | 61%
O=C(N[C@H](Cc1ccccc1)C(=O)Nc1ccccc1N1CCOCC1)c1cccs1 | 27.5%
CC(C)(C)OC(=O)N1CCC(Cn2nc(-c3cnc4ccccc4c3)c3c(N)ncnc32)CC1 | 52.3%
CC(Oc1cccc(Cl)c1)C(=O)Nc1ccc2oc(-c3ccncc3)nc2c1 (stereo not given) | 3.02%
Cc1ccc(NC(=O)c2nc[nH]c2C(=O)Nc2nc3ccccc3[nH]2)c(C)c1 | 80.9%
CC(=O)Nc1ccc(NC(=O)c2cc(-c3cc(Cl)ccc3O)n[nH]2)cc1 | 90.8%
Cn1ncc2c(N3CCOCC3)nc(NCCc3c[nH]c4ccccc34)nc21 | < 0%
CC(=O)Nc1ccc(-c2noc(CC3CCCN(Cc4cccc(F)c4C)C3)n2)cc1 (stereo not given) | 82%
CN1CCCN(C(c2ccccc2)c2ccc(Cl)cc2)CC1 (stereo not given) | 17.6%
CN1CCN(c2nccc3nc(-c4ccc(F)c(F)c4)[nH]c23)CC1 | 91.1%
O=S(=O)(c1ccc(Cl)cc1)N1CCN(C(=S)NCc2ccco2)CC1 | 92.6%
